The remaining activity is the signal under treatment as a percentage of the control signal. As usually defined, the viability is a read-out of living cells in per cent, often relative to untreated cells. As a reminder, the AC50 is the midpoint of the concentration-response curve, whichever way the signal moves. As usually defined, the IC50 is the concentration that gives 50% inhibition.

Several values for one entry are separate records, joined by “and”; a condition that tells them apart may be missing. Identical values can stand only once. Records with an inconclusive call do not appear. Activity calls are given as the source filed them.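 Rule for the calls, unless noted: active = normalized viability below 100% at a tested concentration; inactive = the rest.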

We go through 4 molecules from PubChem BioAssay.

Test [1] has as its system Aerobactin synthetase IucA (Klebsiella pneumoniae). The experiment in a line: IucA aerobactin synthetase inhibitors, biochemical, Tocris library, absorbance (AID 1345561; call rule not given here;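 note: 100% = enzyme without compound and 0% = no enzyme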). To be noted: purified IucA enzyme assay, absorbance (OD) read-out; stronger effect = lower value;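 tested at 8 µM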.
Test [2] can be described thus: growth inhibition of DIPG glioma cells, dose response, cell-based, SU-DIPG-XIII, MIPE4.0, CellTiter-Glo, qHTS (AID 1347061; cut-off not given, nearly all actives have AC50 up to about 37 µM;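 note: cells exposed to compound for 48 hours before readout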). To be noted: SU-DIPG-XIII viability, CellTiter-Glo ATP luminescence. A general note: ATP-based viability assays read luminescence as a measure of living cells.
A short description of test [3]: growth inhibition of DIPG glioma cells, dose response, cell-based, JHH-DIPG-1, MIPE4.0, CellTiter-Glo, qHTS (AID 1347062; cut-off not given, nearly all actives have AC50 up to about 27 µM;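 for AC50: cells exposed to compound for two days before readout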). To be noted: JHH-DIPG-1 viability, CellTiter-Glo ATP luminescence.
The nature of test [4]: sensitizers of A549 cells to miR-34 induction, primary screen, imaging, A549 dox-inducible miR-34, nuclei and caspase counts (AID 1347080;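 active = compounds whose cell count with miR-34 switched on is under 0.7 times the count with it off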). To be noted: A549 miR-34 inducible, Hoechst nuclei count, 48 h.
Test [5] can be described thus: modifiers of HSF1 nuclear foci, imaging, Selleck Cancer Library (AID 1347162; in the data active = plate-normalised HSF1 focus index below about 0.46). The conditions noted are these: human cells, at 10 µM; SSMD: measured here: HSF1 foci SSMD mean; cell count: measured here: cell number; plate-normalised HSF1 focus index: stronger effect = lower value.
A short description of test [6]: ovarian cancer cell viability with rucaparib, profiling panel, oncology-focused library, rucaparib conditional (AID 1508598). The conditions noted are these: patient-derived ovarian cancer cells, CellTiter-Glo viability, 144 h, stronger effect = lower value.
The nature of test [7]: viability rescue of complex I mutant cybrids, primary screen, cell-based, galactose medium, ATP luminescence (AID 1645843;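 active = z-score of at least 1.8 in each of two replicates, scored against plate mean and spread of sample wells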;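 note: positive z means more ATP and so rescue of galactose-driven cybrid death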). The conditions noted are these: complex I mutant cybrid cells, 72 h, stronger effect = higher value.
Test [8] is described as follows: liver-stage malaria parasite growth inhibition, primary screen, cell-based, HepG2, luciferase luminescence, HepG2 viability (AID 624349; in the data active = parasite load remaining mostly below about 12%, no sharp cut-off; inactive = mostly above about 10%;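 note: 100% = mean of DMSO negative control wells on the same plate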). The conditions noted are these: P. berghei liver stage in HepG2, luciferase luminescence, concentration not given here; parasite load remaining: stronger effect = lower value; viability: measured here: HepG2 viability without parasites.
Test [9] is described as follows: growth inhibition of DIPG glioma cells, dose response, cell-based, SU-DIPG-XIII, MIPE5.0, CellTiter-Glo, qHTS (AID 1347064; cut-off not given, nearly all actives have AC50 up to about 23 µM;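 note: cells exposed to compound for 48 hours before the viability read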). To be noted: SU-DIPG-XIII viability, CellTiter-Glo ATP luminescence.
Test [10] is described as follows: SU-DIPG-VI glioma cell viability, MIPE4.0 library, CellTiter-Glo luminescence, qHTS (AID 1347066; cut-off not given, nearly all actives have AC50 up to about 30 µM;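 note: cells exposed to compound for 48 hours before readout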). The conditions noted are these: CellTiter-Glo ATP luminescence.
The nature of test [11]: JHH-DIPG-1 glioma cell viability, MIPE5.0 library, CellTiter-Glo luminescence, qHTS (AID 1347067; cut-off not given, nearly all actives have AC50 up to about 26 µM;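 note: cells exposed to compound for 48 hours before readout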). To be noted: JHH-DIPG-1 glioma viability, CellTiter-Glo ATP luminescence.
Test [12] can be described thus: SU-DIPG-XXV glioma cell viability, MIPE5.0 library, qHTS (AID 1347068; cut-off not given, nearly all actives have IC50 up to about 30 µM;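 for IC50: cells exposed to compound for 48 hours before viability readout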). Background: In qHTS, concentration-response curves come from the screen itself.
A short description of test [13]: growth inhibition of DIPG glioma cells, dose response, cell-based, SU-DIPG-IV, MIPE4.0, CellTiter-Glo, qHTS (AID 1347063; cut-off not given, nearly all actives have AC50 up to about 30 µM;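 note: compound exposure lasted 48 hours before the viability readout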). The conditions noted are these: SU-DIPG-IV viability, CellTiter-Glo ATP luminescence.
A short description of test [14]: viability loss in pontine glioma line – cell-based, SU-DIPG-XXV, MIPE5.0, CellTiter-Glo, qHTS, dose response (AID 1347065; cut-off not given, nearly all actives have AC50 up to about 26 µM;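 note: cells exposed to compound for 48 hours before ATP readout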). To be noted: CellTiter-Glo ATP luminescence.
The nature of test [15]: survival rescue of mitochondrial mutant cells in low glucose, primary screen, MELAS cybrids, Rieske KO mouse fibroblasts, CellTiter-Glo (AID 1508586;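 active = mean z-score across replicates of 1.96 or higher in either the MELAS or the Rieske mutant cell line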;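 note: z relative to plate mean and SD of compound and empty wells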).
The mark [16] stands for this setting: stronger effect = lower value, cell number ratio, induced over uninduced.
Where [17] appears, read: measured here: relative caspase fold change +Dox/-Dox.
Where [18] appears, read: measured here: total cells with miR-34 induction, stronger effect = lower value.
Where [19] appears, read: measured here: total cells without miR-34 induction.

As for `CC(C)c1onc(-c2c(Cl)cccc2Cl)c1COc1ccc(/C=C/c2cccc(C(=O)O)c2)c(Cl)c1`, the remaining activity in test [1] is 99.1% (inactive). Besides, the outcome in test [2] and in test [3] was inactive. The fold change was 0.989 (inactive) in test [4] (setting [16]) and 1.32 in test [4] (setting [17]). Also, the cell count in [4] (setting [18]) was determined as 5590; in test [4] (setting [19]), 5650; in test [5], 6870. In test [5], this molecule showed an SSMD of 2.06. Besides, the plate-normalised HSF1 focus index in test [5] is 1.11 (inactive). Also, the viability in [6] (at 0.000305 µM, OCI-C5x cells, with rucaparib 10 µM, 100% = cells with rucaparib alone) was 95.7% (active); in [6] (at 0.000305 µM, OCI-C5x cells, without rucaparib), 107% (inactive); in test [6] (at 0.000305 µM, OCI-P5x cells, with rucaparib 20 µM, 100% = cells with rucaparib alone), 90.8% (active); in [6] (at 0.000305 µM, OCI-P5x cells, without rucaparib), 87.3% (active); in test [6] (at 0.00122 µM, OCI-C5x cells, with rucaparib 10 µM, 100% = cells with rucaparib alone), 107% (inactive); in [6] (at 0.00122 µM, OCI-C5x cells, without rucaparib) it was 97.6% (active). The viability in test [6] (at 0.00122 µM, OCI-P5x cells, with rucaparib 20 µM, 100% = cells with rucaparib alone) is 99.3% (active); in [6] (at 0.00122 µM, OCI-P5x cells, without rucaparib), 89.4% (active); in test [6] (at 0.00488 µM, OCI-C5x cells, with rucaparib 10 µM, 100% = cells with rucaparib alone), 103% (inactive); in test [6] (at 0.00488 µM, OCI-C5x cells, without rucaparib), 97.6% (active); in test [6] (at 0.00488 µM, OCI-P5x cells, with rucaparib 20 µM, 100% = cells with rucaparib alone) it was 102% (inactive); in test [6] (at 0.00488 µM, OCI-P5x cells, without rucaparib), 91.9% (active). For the same molecule, the viability is 101% (inactive) in test [6] (at 0.0195 µM, OCI-C5x cells, with rucaparib 10 µM, 100% = cells with rucaparib alone); 98.1% (active) in test [6] (at 0.0195 µM, OCI-C5x cells, without rucaparib); 100% (inactive) in test [6] (at 0.0195 µM, OCI-P5x cells, with rucaparib 20 µM, 100% = cells with rucaparib alone); 98.8% (active) in test [6] (at 0.0195 µM, OCI-P5x cells, without rucaparib); 99.7% (active) in test [6] (at 0.0781 µM, OCI-C5x cells, with rucaparib 10 µM, 100% = cells with rucaparib alone); 105% (inactive) in test [6] (at 0.0781 µM, OCI-C5x cells, without rucaparib). Also, the viability was 104% (inactive) in [6] (at 0.0781 µM, OCI-P5x cells, with rucaparib 20 µM, 100% = cells with rucaparib alone); 97.9% (active) in [6] (at 0.0781 µM, OCI-P5x cells, without rucaparib); 97.6% (active) in test [6] (at 0.313 µM, OCI-C5x cells, with rucaparib 10 µM, 100% = cells with rucaparib alone); 97.8% (active) in test [6] (at 0.313 µM, OCI-C5x cells, without rucaparib); 106% (inactive) in test [6] (at 0.313 µM, OCI-P5x cells, with rucaparib 20 µM, 100% = cells with rucaparib alone); 100% (inactive) in [6] (at 0.313 µM, OCI-P5x cells, without rucaparib). The viability in test [6] (at 1.25 µM, OCI-C5x cells, with rucaparib 10 µM, 100% = cells with rucaparib alone) is 102% (inactive); in test [6] (at 1.25 µM, OCI-C5x cells, without rucaparib) it was 97.1% (active); in test [6] (at 1.25 µM, OCI-P5x cells, with rucaparib 20 µM, 100% = cells with rucaparib alone) it was 103% (inactive); in [6] (at 1.25 µM, OCI-P5x cells, without rucaparib), 101% (inactive); in test [6] (at 5 µM, OCI-C5x cells, with rucaparib 10 µM, 100% = cells with rucaparib alone), 76.1% (active); in [6] (at 5 µM, OCI-C5x cells, without rucaparib), 89.5% (active). Besides, the viability in test [6] (at 5 µM, OCI-P5x cells, with rucaparib 20 µM, 100% = cells with rucaparib alone) was 99.6% (active); in [6] (at 5 µM, OCI-P5x cells, without rucaparib), 98.8% (active). Besides, the z-score in [7] was -0.665 (inactive).
Take `NC(=O)c1ccc(-c2nc(-c3ccc4c(c3)OCCO4)c(-c3ccccn3)[nH]2)cc1`: the parasite load remaining in test [8] was 23.5% (inactive). Further, the viability in [8] came out at 94.8%. Moreover, in [1], the remaining activity is 105% (inactive). The molecule was called inactive in test [3], in test [10] and in test [12]. The AC50 was 13.2 µM (active) in test [9] and 20.9 µM (active) in test [11]. The fold change in test [4] (setting [16]) is 0.947 (inactive) and 0.907 (inactive); in [4] (setting [17]), 1.17 and 1.19. Moreover, the cell count in test [4] (setting [18]) is 6010 and 7770; in test [4] (setting [19]), 6350 and 8570; in [5] it was 7030. In test [5], this molecule gave an SSMD of 3.6. The plate-normalised HSF1 focus index in [5] was 1.22 (inactive). Also, the z-score in [7] is -0.34 (inactive).
Regarding `O=C(c1ccc(Nc2nccc(-c3cc4ccccc4s3)n2)cc1)N1CCC(N2CCCC2)CC1`, in [8], the parasite load remaining is 27.7% (inactive). Further, the viability in [8] was 86.2%. Besides, the remaining activity in [1] was 98.9% (inactive). The AC50 is 23.5 µM (active) in test [2]; 18.7 µM (active) in [3]; 8.33 µM (active) in [13]; 8.33 µM (active) in [9]; 7.42 µM (active) in test [14]; 18.7 µM (active) in [10]. The AC50 in test [11] is 9.34 µM (active). The IC50 in [12] is 9.34 µM (active). Also, the fold change is 1.04 (inactive) and 1.02 (inactive) in test [4] (setting [16]); 0.636 and 0.577 in [4] (setting [17]). The cell count is 3590 and 394 in [4] (setting [18]); 3460 and 385 in [4] (setting [19]). The z-score in test [15] (MELAS cybrid survival, CellTiter-Glo 48 h, stronger effect = higher value) was -0.0984 (inactive); in test [15] (Rieske KO mouse fibroblast survival, CellTiter-Glo 72 h), 0.125; in test [7], -0.705 (inactive).
On to `Clc1ccc(-c2nc3sccn3c2/C=N/OCc2ccc(Cl)c(Cl)c2)cc1`, for which the remaining activity in test [1] was 112% (inactive). For the same molecule, the outcome in test [3], in test [13], in [10], in [11] and in test [12] was inactive. Besides, the AC50 in [9] is 20.9 µM (active); in test [14], 23.5 µM (active). Further, the fold change in test [4] (setting [16]) is 0.906 (inactive) and 0.897 (inactive); in test [4] (setting [17]), 1.07 and 1.53. For the same molecule, the cell count in test [4] (setting [18]) is 4600 and 7870; in [4] (setting [19]), 5080 and 8770. In test [7], the z-score is 0.06 (inactive).
